Each structure is given as a SMILES string. Screen size: about 65,000 compounds; about 2,100 (3.2%) showed an effect of 50% or more. The median lay at about -52%. Shown is part of a subset that was picked to be rich in strong results.

The values below come from ChEMBL document CHEMBL4513216, “Probing the Open Global Health Chemical Diversity Library for Multistage-Active Starting Points for Next-Generation Antimalarials” (ACS Infect Dis, 2020).

The subject of the assay is Plasmodium falciparum. As to the kind of experiment: Screen against P. falciparum Asexual Blood Stage (ABS), at 5uM. The class given is functional, Dd2. Particulars: tested at 5 uM.
In the case of `O=C(c1ccc2c(c1)CCCC2)N1CCN(c2cnccn2)CC1`, the INHIBITION is reported as 45%.
Consider `CC(C)(C)CC(=O)N1CCC(c2nn(CCN)c3nccnc23)C1` (configuration not stated), for which the INHIBITION is listed as -94.3%.
Consider `COc1ccccc1OC1CN(C(=O)C(c2ccc(F)cc2)N(C)C)C1` (configuration not stated), for which the INHIBITION is on record as 3.3%.
Regarding `COc1cccc(CN2C[C@@H]3COC[C@]3(COCc3ccccn3)C2)c1`, the INHIBITION stood at 61%.
To `O=C1N[C@@H]2CCN(C(=O)C3CCCC3)[C@@H]2C(=O)N1c1ccc(F)cc1` belongs 56.1%.
Then `COc1ccc(CNC2CCN(c3ccccc3)C2)cc1O` (configuration not stated), with 40.9%; and `CC(C)c1nn(C)c(N2CCOCC2)c1CNCc1cscn1`, with -72.2%.
Then `O=C(C1CC1)N1CCC2(CC1)COCCN2Cc1ccc(F)cc1`, with -40.7%; and `Cc1nc(C2(O)CCCNCC2)sc1CCOc1ccc(Cl)cc1` (configuration not stated), with 61%; and `Clc1cc(NCc2nccs2)nc2[nH]ccc12`, with -72%.
As to `Cc1cnc(CN2CCOC(Cn3nc(C)cc3C)C2)cn1` (configuration not stated), the INHIBITION is listed as -20.8%.
As to `CCOc1c(CNCCCn2ccnc2)cc(Cl)cc1OC`, the INHIBITION is 66.5%.
For `O=C(CN1CCCC1c1cccs1)N1CCc2sccc2C1` (configuration not stated), the INHIBITION is recorded as 3.62%.
Then `O=C(CCN1CCCC(CC2CC2)(C(=O)O)C1)NC1CCCC1` (configuration not stated), with -79.9%; and `Cc1cc(N2C[C@H](C3CC3)[C@@H](N)C2)nc(N2CCCCC2)n1`, with 56.4%; and `CN(C)S(=O)(=O)N(C)C(c1cccc(F)c1)c1ccccn1` (configuration not stated), with -27.6%.
On to `CCc1cnc(N)nc1NCCc1ccc(OC)cc1OC`, for which the INHIBITION is given as -6.25%.
As to `CCc1ccc(C2CC(=O)Nc3c2c(=O)[nH]n3C(C)C)cc1` (configuration not stated), the INHIBITION is recorded as -113%.
To `COc1ccccc1Cc1nnc(SCCS(C)(=O)=O)o1` belongs -75.9%.
Take `O=C(c1ccco1)N1CCC12CCN(c1ncc(F)cn1)CC2`: the INHIBITION is -79.7%.
Then `FC(F)c1nnc2ccc(N3CCC4(CCCCC4)C3)nn12`, with 61.4%.
As to `CCC(C)(COc1ncccc1Cl)NCC(=O)NC1CCCCC1` (configuration not stated), the INHIBITION is reported as -85.6%.
For `CN(CCN1CCOC1=O)CC(=O)Nc1ccc(Cl)c(C(F)(F)F)c1`, the INHIBITION is -56.7%.
With `O=C(CCc1nc(-c2ccsc2)no1)NCC1CCN(C2CC2)C1` (configuration not stated), the INHIBITION was 2.06%.
Then `COc1ccccc1C(C)N(C)Cc1nc2c(cnn2C)c(=O)[nH]1` (configuration not stated), with -62.4%; and `Cc1cc(Cl)ccc1C(=O)N1C[C@H](C2CC2)[C@@H](N)C1`, with 61%; and `COc1ncccc1CN1C[C@H]2C[C@@H](C(=O)NCC3CC3)N(C)[C@H]2C1`, with 51.2%.
In the case of `Cc1noc(C)c1CN1CCC2(COCc3cnc(N(C)C)nc32)C1` (configuration not stated), the INHIBITION is recorded as 26.7%.
For the molecule `CSc1ccc(CNC2(c3ccc(F)cc3)CCOCC2)cc1`, the INHIBITION is on record as 31.4%.
Regarding `CCCc1nc(N2CCCN(c3ncccn3)CC2)c2cnn(C)c2n1`, the INHIBITION is listed as -2.15%.
Consider `O=C1CCC2(CCCN(C(=O)c3cnccn3)CC2)N1` (configuration not stated), for which the INHIBITION came out at 51.9%.
On to `Cc1nc(NC(=O)NCc2cccnc2NCCN(C)C)sc1C`, for which the INHIBITION is -8.39%.
Then `NC(=O)C1CN(Cc2c(O)ccc3oc4c(c23)CCCC4)CCO1` (configuration not stated), with -23.1%.
`Cc1ccc(-c2cc(C(F)(F)F)nc(N3CCOCC3)n2)s1`: the INHIBITION is on record as -17.2%.
On to `Cc1cc(C)c2nc(CN3CCCC(c4cc[nH]n4)C3)cc(O)c2c1` (configuration not stated), for which the INHIBITION came to 54.4%.
Then `Cc1nccn1CCC1CCCCN1Cc1ccc2c(c1)OCCO2` (configuration not stated), with 46.4%; and `CC(C)C(NCc1ccc(Cn2cncn2)cc1)c1ccc(F)cn1` (configuration not stated), with -59.5%.
Consider `COCCCN1CCN([C@@H]2c3ccccc3C3(CCNCC3)[C@H]2O)CC1`, for which the INHIBITION is -68.7%.
As to `O=C(NC1CCCC1)c1cc2c(s1)CCN2C(=O)c1ccccc1`, the INHIBITION is listed as -63.7%.
Regarding `NC(=O)C1CCN(C(=O)NCc2cccnc2OCC(F)(F)F)C1` (configuration not stated), the INHIBITION is listed as -75.2%.
With `CCC1(CC)C(=O)NC(=O)N/C1=N/c1cccc(OC)c1`, the INHIBITION was -27.2%.
In the case of `COc1ccc(C)cc1C(=O)NC(CC(=O)O)c1cccs1` (configuration not stated), the INHIBITION was -134%.
Then `CC(C)c1cc(C(=O)NCCc2nc3c(s2)CCC3)n(C)n1`, with -63.4%; and `Cc1nc(COC[C@H]2CCC[C@@]23CN(C(C)C)CCO3)cs1`, with 51.9%; and `Cc1cc(N(Cc2ccccc2F)C2CC2)n2nc(C(F)(F)F)nc2n1`, with 4%.
With `CCc1cc(NCCc2cccnc2)n2nc(C)c(C)c2n1`, the INHIBITION is given as -108.7%.
As for `N[C@H]1CN(Cc2cnc(N3CCCC3)nc2)C[C@@H]1C1CC1`, the INHIBITION was -9%.
Consider `O=S(=O)(c1ccccc1)N1CCC2(CCCN2Cc2ccccc2Cl)C1` (configuration not stated), for which the INHIBITION is given as -129%.
For the molecule `Cc1nc(N2CCCC2)nc2c1CCN(C(=O)N1CCCC1)CC2`, the INHIBITION is recorded as 47%.
Turning to `CCN(Cc1ccccn1)Cc1cc(Cl)ccc1OC`, the INHIBITION is -28.3%.
`CCC1c2ccsc2CCN1C(=O)NCc1cccnc1OC` (configuration not stated): the INHIBITION is 46.8%.
In the case of `COCCN1CCC(CNC(=O)C2(c3ccccc3)CCC2)C1` (configuration not stated), the INHIBITION is -0.505%.
As for `Cc1ccc(CN(CCCN2CCOCC2)Cc2cnn(C)c2)o1`, the INHIBITION is recorded as -2.55%.
To `CN(C)CCN1CCN(Cc2cccc(C#N)c2)Cc2cccnc21` belongs 65.1%.
For `COc1cccc(-c2n[nH]cc2CNCC2CCS(=O)(=O)C2)c1` (configuration not stated), the INHIBITION is recorded as -48.5%.
Take `c1ccc(COc2cccc(CNC3CCc4ncnn4C3)c2)cc1` (configuration not stated): the INHIBITION was 24.8%.
For `Cc1cccc(C)c1Oc1ncccc1CNC(=O)C1(C)CCCNC1` (configuration not stated), the INHIBITION is recorded as 56.1%.
Turning to `Cc1noc(CNC(=O)C2CSCCC(=O)N2)n1` (configuration not stated), the INHIBITION is on record as -164%.
On to `CC(C)CC(=O)N(C)Cc1nc(C(F)(F)F)cs1`, for which the INHIBITION was -49.5%.
Take `CCc1nc(CC(=O)N2CCn3c(nnc3C(F)(F)F)C2)cs1`: the INHIBITION is -206%.
For the molecule `Cc1nn(CCO)c(C)c1CNC1CCOc2ccccc21` (configuration not stated), the INHIBITION is recorded as -36%.
`COC(=O)c1ncccc1N1CCN(C(=O)CN2CCOCC2)CC1`: the INHIBITION is given as -131%.
On to `CCC(=O)N1CCCN(Cn2nc(C)c(Br)c2C)CC1`, for which the INHIBITION is -101%.
For the molecule `COc1ccccc1C1(CNc2cn[nH]c(=O)c2Cl)CC1`, the INHIBITION is -7.64%.
With `Cc1ccc(-c2nc(CCNC(=O)NC3CCC(O)CC3)co2)cc1` (configuration not stated), the INHIBITION is -137%.
On to `CCOc1ncccc1CNC(=O)Nc1ccc(CC)cc1`, for which the INHIBITION was -138%.
As to `CCn1ccnc1CN1CCCN(C(=O)c2ccnc(C)n2)CC1`, the INHIBITION is -61.7%.
